Measured values: PubChem BioAssay (NCI)
This is part of a sample that, as a whole, favours compounds with a hit. Of some 79,000 tested, about 15% had one in any assay. Calls of active or inactive are those of the source. No stated cut-off is given here; in the data, active means growth inhibition above about 70%; inactive means the rest.

Test: NCI Yeast Anticancer Drug Screen. Data for the CLN2oe strain (AID 163);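 further: 0% = growth of vehicle-only control cultures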
Details: S. cerevisiae CLN2oe strain, active compounds read high
Experimental: Growth inhibition of yeast strains with defined genetic alterations is measured as a screen for potential anti-cancer activity. Selected strains with alterations in DNA damage repair or cell cycle control were exposed to compounds and growth inhibition was measured relative to vehicle treated controls. The strain used in this assay is CLN2oe

Measured: growth inhibition

O=S(=O)(c1cc(Cl)ccc1O)c1cc(Cl)ccc1O
inactive: at 1.2 µM 23%
active: at 3.7 µM 89% | at 11.0 µM 99% | at 33.0 µM 100% | at 100.0 µM 99%

O=c1[nH]cc(/C=N\Nc2ccccc2)c(=O)[nH]1
inactive: at 1.2 µM -3% | at 3.7 µM 6% | at 11.0 µM 32% | at 33.0 µM 43% | at 100.0 µM 48%

CCC(=O)N(c1ccccc1)C(C)CN1CCC(O)(c2cccc(C(F)(F)F)c2)CC1 (stereo not given)
active: at 100.0 µM 73%
inactive: at 1.2 µM 2% | at 3.7 µM 1% | at 11.0 µM 13% | at 33.0 µM 41%

C=C1N(C)c2ccc(Cl)cc2C1(C)C
active: at 100.0 µM 96%
inactive: at 1.2 µM -16% | at 3.7 µM -31% | at 11.0 µM -22% | at 33.0 µM 4%

Clc1c(Cl)c(Cl)c2c(nnn2C2CCCO2)c1Cl (stereo not given)
inactive: at 1.2 µM -11% | at 3.7 µM 1% | at 11.0 µM 0% | at 33.0 µM 9% | at 100.0 µM 33%

S=c1nc(Cl)cc2[nH]c(Cl)cn12
inactive: at 1.2 µM 1% | at 3.7 µM -1% | at 11.0 µM 3% | at 33.0 µM 3% | at 100.0 µM 60%

COc1cc(/C=C/c2sc3ccccc3[n+]2C)ccc1N(C)C
inactive: at 1.2 µM -5% | at 3.7 µM -2% | at 11.0 µM -2% | at 33.0 µM 50%
active: at 100.0 µM 96%

N#C/C(=C\c1ccccc1)c1ccccc1F
inactive: at 1.2 µM 13% | at 3.7 µM 9% | at 11.0 µM 11% | at 33.0 µM 14% | at 100.0 µM 8%
